Among the data in PubChem BioAssay (NCI) are growth values, retold here.

SMILES strings stand for the structures. Compounds without any hit were thinned out: in the full panel of roughly 83,000, 20% have a hit.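 For each line, cells grew in 96-well plates with the test compound present at a single concentration for 48 hours.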 A number with no mark means an inactive call. Activity calls are given as the source filed them. The calls were made as follows: active = growth percent below 10; inactive = the rest.

Test systems include T-47D breast; BT-549 breast; MDA-MB-435 melanoma; SW-620 colon; MCF7 breast; HCT-116 colon; HCC-2998 colon; KM12 colon.
Holding throughout (experiment): NCI-60 one-dose screen, 48 h (100 = growth as untreated, 0 = no growth, -100 = all killed)
What all share (conditions): 10 µM

Consider `C/C=C/C1=CN2C(=O)c3cc(OC4OC(C)C(NC)C(C)(O)C4O)c(C)c(O)c3N=C[C@@H]2C1` (stereo partly drawn), for which the growth was -8.27% (active) with T-47D breast; -34.4% (active) in the experiment with BT-549 breast; -77% (active) in the experiment with MDA-MB-435 melanoma; -14.9% (active) in the experiment with SW-620 colon; 0.963% (active) in the experiment with MCF7 breast; 1.59% (active) in the experiment with HCT-116 colon. The growth in the experiment with HCC-2998 colon was -56.7% (active); in the experiment with KM12 colon, -60.7% (active).

For the compound `N#Cc1ccc(C(=O)CSc2nccc(Nc3ccc(C(=O)O)cc3)n2)cc1`, the growth is 110% in the experiment on T-47D breast; 103% in the experiment on BT-549 breast; 104% in the experiment with MDA-MB-435 melanoma; 104% with SW-620 colon; 91.3% with MCF7 breast; 108% in the experiment with HCT-116 colon. Moreover, the growth is 100% with HCC-2998 colon and 105% in the experiment on KM12 colon.

Regarding `O=S(=O)(Oc1ccc(-c2ccc3sccc3c2)cc1)c1ccc(F)cc1`, the growth with T-47D breast is 96%; with BT-549 breast, 102%; in the experiment with MDA-MB-435 melanoma, 93.5%; with SW-620 colon it was 93.5%; in the experiment on MCF7 breast, 84.8%; in the experiment with HCT-116 colon, 102%. Further, the growth in the experiment on HCC-2998 colon was 86.8%; in the experiment with KM12 colon, 104%.

In the case of `COc1cc(/C=C/c2cc(/C=C/c3ccc(O)c(OC)c3)n(C(=O)Nc3ccc(C)cc3)n2)ccc1O`, the growth with T-47D breast was 5.65% (active); with BT-549 breast, -23% (active); in the experiment on MDA-MB-435 melanoma, -1.64% (active); in the experiment with SW-620 colon, 8.12% (active); in the experiment with MCF7 breast, 6.3% (active); in the experiment on HCT-116 colon, 1.6% (active). In addition, the growth with HCC-2998 colon was 2.19% (active); with KM12 colon it was -1.13% (active).

With `CCOC(=O)c1cc(C(=O)c2ccc(OC)c(OC)c2)n2ccncc12`, the growth was 78.8% in the experiment with T-47D breast; 84.5% in the experiment on BT-549 breast; 104% in the experiment on MDA-MB-435 melanoma; 100% in the experiment on SW-620 colon; 79.6% with MCF7 breast; 93.3% with HCT-116 colon. Also, the growth with HCC-2998 colon and in the experiment with KM12 colon was 101% in each case.

`COc1cc(Cc2cc(-c3ccccc3)n[nH]c2=O)cc(OC)c1OC`: the growth in the experiment on T-47D breast is 40.5%; with BT-549 breast, 54.1%; with MDA-MB-435 melanoma, 11%; with SW-620 colon, 33%; with MCF7 breast, 34.9%; in the experiment with HCT-116 colon, 16.3%. For the same compound, the results for the growth with HCC-2998 colon and in the experiment with KM12 colon were 79.1% and 48.8%, respectively.

As to `COc1cc(NC(=O)Nc2cnc(Nc3ccc(N4CCOCC4)cc3)nc2Oc2cccc(OC)c2)cc(OC)c1`, the growth was 49.6% with T-47D breast; 28.8% in the experiment on BT-549 breast; 51.6% in the experiment with MDA-MB-435 melanoma; 72.6% in the experiment with SW-620 colon; 50.6% in the experiment with MCF7 breast; 32.4% with HCT-116 colon. The growth with HCC-2998 colon is 45.4%; with KM12 colon, 53.3%.

Consider `Nc1ccc(/C=N/Nc2ccnc3c(O)cccc23)c2cccnc12`, for which the growth was 98.3% in the experiment with T-47D breast; 80.2% with BT-549 breast; 46.8% in the experiment on MDA-MB-435 melanoma; 7.41% (active) in the experiment with SW-620 colon; 31.7% with MCF7 breast; -0.0751% (active) in the experiment with HCT-116 colon. The growth in the experiment on HCC-2998 colon was 60.8%; in the experiment on KM12 colon, 43.3%.

Turning to `O=c1cn[nH]c2ccc(Br)cc12`, the growth is 83% in the experiment with T-47D breast; 105% with BT-549 breast; 111% in the experiment with MDA-MB-435 melanoma; 103% in the experiment on SW-620 colon; 105% with MCF7 breast; 97.8% with HCT-116 colon. The growth with HCC-2998 colon was 108%; with KM12 colon, 98.7%.

Consider `Cc1cn(-c2cccc(NC(=O)c3ccc(C)c(Nc4nccc(-c5cccnc5)n4)c3)c2)cn1`, for which the growth is 46% with T-47D breast; -39.4% (active) in the experiment on BT-549 breast; -27.8% (active) in the experiment with MDA-MB-435 melanoma; 20.2% in the experiment on SW-620 colon; -24.6% (active) in the experiment with MCF7 breast; -87.4% (active) in the experiment with HCT-116 colon. In addition, the growth was 41.7% in the experiment with HCC-2998 colon and -94.9% (active) in the experiment on KM12 colon.

Consider `CC(=O)[C@H]1CC[C@]2(C)[C@@H]1CC[C@@H]1[C@@]3(C)CC(CCC#N)(CCC#N)C(=O)C(C)(C)[C@@H]3CC[C@]12C`, for which the growth with T-47D breast is 91.2%; with BT-549 breast, 103%; with MDA-MB-435 melanoma, 92.4%; in the experiment with SW-620 colon, 88.8%; in the experiment with MCF7 breast, 90.1%; in the experiment with HCT-116 colon, 96%. Moreover, the growth in the experiment with HCC-2998 colon is 100%; with KM12 colon, 94.5%.

As for `O=C(Nc1cccc2c1CCCC2)c1cc2ccccc2cc1O`, the growth in the experiment on T-47D breast is 32.4%; in the experiment with BT-549 breast it was 27.4%; in the experiment with MDA-MB-435 melanoma, 41.8%; in the experiment on SW-620 colon, 51.4%; in the experiment on MCF7 breast, 62.6%; in the experiment on HCT-116 colon, 6.56% (active). Besides, the figures for the growth in the experiment on HCC-2998 colon and with KM12 colon were 59.1% and 49.9%, respectively.

Consider `COc1cc(-c2nn(-c3cccc(NC(=O)CCN4CCN(c5ccccc5)CC4)c3)cc2-c2ccncc2)ccc1Cl`, for which the growth was 17.5% in the experiment with T-47D breast; 12.6% in the experiment on BT-549 breast; 16.8% in the experiment on MDA-MB-435 melanoma; 24.5% in the experiment on SW-620 colon; 12.6% in the experiment on MCF7 breast; 11.8% with HCT-116 colon. Further, the growth is 28.5% with HCC-2998 colon and 13.3% with KM12 colon.

As for `O=C(CCNC(=O)c1nc(-c2ccccc2)n(-c2ccc(Cl)cc2)n1)NO`, the growth was 78.7% in the experiment on T-47D breast; 115% in the experiment with BT-549 breast; 106% with MDA-MB-435 melanoma; 106% in the experiment with SW-620 colon; 102% in the experiment with MCF7 breast; 94% in the experiment with HCT-116 colon. For the same compound, the growth is 93.5% in the experiment with HCC-2998 colon and 93.7% with KM12 colon.

With `Oc1ccc(-c2[nH]c3ccccc3c2-c2nc3ccccc3o2)cc1`, the growth in the experiment on T-47D breast was 40%; in the experiment on BT-549 breast, 64.7%; in the experiment on MDA-MB-435 melanoma, 0.478% (active); in the experiment with SW-620 colon, 40.9%; in the experiment with MCF7 breast, 24.1%; with HCT-116 colon, 23.7%. Besides, the values for the growth with HCC-2998 colon and in the experiment on KM12 colon were 58.5% and 21%, respectively.

As to `O=C(Cn1cc(CO)nn1)Nc1nc2ccccc2s1`, the growth in the experiment on T-47D breast was 110%; in the experiment on BT-549 breast, 106%; in the experiment with MDA-MB-435 melanoma, 99.7%; in the experiment with SW-620 colon, 106%; with MCF7 breast it was 97.9%; in the experiment with HCT-116 colon, 97.2%. Further, the figures for the growth in the experiment with HCC-2998 colon and in the experiment on KM12 colon were 109% and 107%, respectively.
